# Results published in ChEMBL document CHEMBL2218924, “A broad activity screen in support of a chemogenomic map for kinase signalling research and drug discovery” (Biochem J, 2013).
# Assays:
# [1] = biological target: Tyrosine-protein kinase Fer (Homo sapiens) (UniProt P16591); settings: at 10 µM
# [2] = biological target: Tyrosine-protein kinase Fes/Fps (Homo sapiens) (UniProt P07332); settings: at 1 µM
# [3] = biological target: Tyrosine-protein kinase Fes/Fps (Homo sapiens) (UniProt P07332); settings: at 10 µM
# [4] = biological target: Tyrosine-protein kinase Fgr (Homo sapiens) (UniProt P09769); settings: at 1 µM
# [5] = biological target: Tyrosine-protein kinase Fgr (Homo sapiens) (UniProt P09769); settings: at 10 µM
# [6] = biological target: Vascular endothelial growth factor receptor 1 (Homo sapiens) (UniProt P17948); settings: at 1 µM
# [7] = biological target: Vascular endothelial growth factor receptor 1 (Homo sapiens) (UniProt P17948); settings: at 10 µM
# [8] = biological target: Vascular endothelial growth factor receptor 3 (Homo sapiens) (UniProt P35916); settings: at 1 µM
# [9] = biological target: Vascular endothelial growth factor receptor 3 (Homo sapiens) (UniProt P35916); settings: at 10 µM
# [10] = biological target: Macrophage colony-stimulating factor 1 receptor (Homo sapiens) (UniProt P07333); settings: at 1 µM
# [11] = biological target: Macrophage colony-stimulating factor 1 receptor (Homo sapiens) (UniProt P07333); settings: at 10 µM
# [12] = biological target: Tyrosine-protein kinase Fyn (Homo sapiens) (UniProt P06241); settings: at 1 µM
# [13] = biological target: Tyrosine-protein kinase Fyn (Homo sapiens) (UniProt P06241); settings: at 10 µM
# [14] = biological target: T1, Mitogen-activated protein kinase kinase kinase kinase 2 (Homo sapiens) (UniProt Q12851); settings: at 1 µM
# T1 sequence (whole entry): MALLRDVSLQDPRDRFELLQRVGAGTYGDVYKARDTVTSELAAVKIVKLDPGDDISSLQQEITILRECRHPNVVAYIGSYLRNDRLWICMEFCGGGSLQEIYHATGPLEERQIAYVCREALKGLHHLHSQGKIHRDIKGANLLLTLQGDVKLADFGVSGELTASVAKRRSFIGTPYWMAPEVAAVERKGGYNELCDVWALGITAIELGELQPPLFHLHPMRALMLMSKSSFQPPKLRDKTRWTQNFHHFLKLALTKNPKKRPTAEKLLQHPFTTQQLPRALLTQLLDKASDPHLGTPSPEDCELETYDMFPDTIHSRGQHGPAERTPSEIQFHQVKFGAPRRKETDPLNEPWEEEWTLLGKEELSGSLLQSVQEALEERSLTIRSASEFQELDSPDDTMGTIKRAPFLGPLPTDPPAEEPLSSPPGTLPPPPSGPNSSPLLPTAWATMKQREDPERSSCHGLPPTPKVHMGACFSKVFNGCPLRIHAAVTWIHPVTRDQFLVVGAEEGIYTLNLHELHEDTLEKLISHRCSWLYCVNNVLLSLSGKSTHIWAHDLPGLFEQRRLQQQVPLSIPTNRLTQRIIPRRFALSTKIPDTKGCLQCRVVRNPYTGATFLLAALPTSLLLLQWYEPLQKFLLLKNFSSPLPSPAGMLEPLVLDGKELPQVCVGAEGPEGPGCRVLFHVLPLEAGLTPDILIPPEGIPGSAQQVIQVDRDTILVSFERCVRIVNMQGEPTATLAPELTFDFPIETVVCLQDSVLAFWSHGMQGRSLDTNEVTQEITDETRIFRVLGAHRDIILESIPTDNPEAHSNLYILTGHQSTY
# [15] = biological target: T1, Mitogen-activated protein kinase kinase kinase kinase 2 (Homo sapiens); settings: at 10 µM
# [16] = biological target: G protein-coupled receptor kinase 5 (Homo sapiens) (UniProt P34947); settings: at 10 µM
# [17] = biological target: G protein-coupled receptor kinase 6 (Homo sapiens) (UniProt P43250); settings: at 10 µM
# [18] = biological target: T2, Rhodopsin kinase GRK7 (Homo sapiens) (UniProt Q8WTQ7); settings: at 1 µM
# T2 sequence (whole entry): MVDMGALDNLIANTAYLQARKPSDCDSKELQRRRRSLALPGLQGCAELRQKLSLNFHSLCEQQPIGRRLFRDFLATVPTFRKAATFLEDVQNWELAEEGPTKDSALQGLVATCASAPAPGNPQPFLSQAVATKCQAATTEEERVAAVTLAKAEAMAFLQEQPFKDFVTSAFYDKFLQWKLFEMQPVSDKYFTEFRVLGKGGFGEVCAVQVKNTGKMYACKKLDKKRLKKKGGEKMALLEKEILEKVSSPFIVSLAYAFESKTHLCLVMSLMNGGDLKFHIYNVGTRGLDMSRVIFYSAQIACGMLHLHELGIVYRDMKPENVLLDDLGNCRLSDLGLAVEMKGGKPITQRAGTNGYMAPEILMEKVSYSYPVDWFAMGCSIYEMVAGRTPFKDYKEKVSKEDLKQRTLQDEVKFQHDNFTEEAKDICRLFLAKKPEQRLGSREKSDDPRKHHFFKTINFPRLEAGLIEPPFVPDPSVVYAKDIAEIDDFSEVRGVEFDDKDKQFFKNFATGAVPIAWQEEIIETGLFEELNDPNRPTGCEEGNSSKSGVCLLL
# [19] = biological target: Receptor-type tyrosine-protein kinase FLT3 (Homo sapiens) (UniProt P36888); settings: at 1 µM
# [20] = biological target: Receptor-type tyrosine-protein kinase FLT3 (Homo sapiens) (UniProt P36888); settings: at 10 µM
# Sequence of Tyrosine-protein kinase Fes/Fps (Homo sapiens) (P07332 whole entry): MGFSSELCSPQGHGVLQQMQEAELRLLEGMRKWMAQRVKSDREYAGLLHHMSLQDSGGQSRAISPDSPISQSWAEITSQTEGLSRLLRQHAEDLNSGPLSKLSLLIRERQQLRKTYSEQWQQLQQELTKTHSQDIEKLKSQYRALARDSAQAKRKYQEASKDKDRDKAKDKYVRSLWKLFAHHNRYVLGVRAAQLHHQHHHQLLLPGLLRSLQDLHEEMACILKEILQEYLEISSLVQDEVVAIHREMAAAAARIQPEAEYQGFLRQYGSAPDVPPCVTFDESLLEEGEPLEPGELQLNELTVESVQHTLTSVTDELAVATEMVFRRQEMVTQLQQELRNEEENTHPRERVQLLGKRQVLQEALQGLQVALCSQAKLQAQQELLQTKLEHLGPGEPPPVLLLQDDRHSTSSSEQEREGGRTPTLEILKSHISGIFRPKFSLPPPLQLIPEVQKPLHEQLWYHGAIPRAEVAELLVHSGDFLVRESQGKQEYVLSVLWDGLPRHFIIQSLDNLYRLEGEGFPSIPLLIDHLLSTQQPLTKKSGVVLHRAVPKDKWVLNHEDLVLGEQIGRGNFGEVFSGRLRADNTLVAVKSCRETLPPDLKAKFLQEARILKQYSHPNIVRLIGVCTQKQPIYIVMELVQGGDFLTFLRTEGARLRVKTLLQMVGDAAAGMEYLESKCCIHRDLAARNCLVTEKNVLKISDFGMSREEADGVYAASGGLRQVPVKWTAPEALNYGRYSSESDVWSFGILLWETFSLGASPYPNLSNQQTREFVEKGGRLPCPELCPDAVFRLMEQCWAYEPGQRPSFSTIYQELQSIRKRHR
# Sequence of G protein-coupled receptor kinase 6 (Homo sapiens) (P43250 whole entry, looked up): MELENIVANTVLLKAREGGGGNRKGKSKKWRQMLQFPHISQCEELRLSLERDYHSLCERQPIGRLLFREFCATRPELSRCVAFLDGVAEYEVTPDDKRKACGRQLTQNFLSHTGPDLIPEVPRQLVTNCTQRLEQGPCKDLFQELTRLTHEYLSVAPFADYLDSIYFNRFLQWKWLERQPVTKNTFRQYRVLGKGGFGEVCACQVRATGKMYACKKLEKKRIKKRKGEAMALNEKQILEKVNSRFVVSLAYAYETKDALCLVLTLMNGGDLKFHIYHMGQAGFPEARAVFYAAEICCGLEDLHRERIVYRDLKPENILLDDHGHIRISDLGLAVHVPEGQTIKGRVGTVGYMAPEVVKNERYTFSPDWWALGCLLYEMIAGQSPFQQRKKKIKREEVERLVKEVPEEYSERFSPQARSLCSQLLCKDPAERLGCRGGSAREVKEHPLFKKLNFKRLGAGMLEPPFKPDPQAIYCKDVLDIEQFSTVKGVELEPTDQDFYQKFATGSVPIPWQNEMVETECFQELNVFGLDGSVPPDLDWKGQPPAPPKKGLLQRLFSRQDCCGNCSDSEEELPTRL
# Sequence of Tyrosine-protein kinase Fyn (Homo sapiens) (P06241 2-537 limits assumed): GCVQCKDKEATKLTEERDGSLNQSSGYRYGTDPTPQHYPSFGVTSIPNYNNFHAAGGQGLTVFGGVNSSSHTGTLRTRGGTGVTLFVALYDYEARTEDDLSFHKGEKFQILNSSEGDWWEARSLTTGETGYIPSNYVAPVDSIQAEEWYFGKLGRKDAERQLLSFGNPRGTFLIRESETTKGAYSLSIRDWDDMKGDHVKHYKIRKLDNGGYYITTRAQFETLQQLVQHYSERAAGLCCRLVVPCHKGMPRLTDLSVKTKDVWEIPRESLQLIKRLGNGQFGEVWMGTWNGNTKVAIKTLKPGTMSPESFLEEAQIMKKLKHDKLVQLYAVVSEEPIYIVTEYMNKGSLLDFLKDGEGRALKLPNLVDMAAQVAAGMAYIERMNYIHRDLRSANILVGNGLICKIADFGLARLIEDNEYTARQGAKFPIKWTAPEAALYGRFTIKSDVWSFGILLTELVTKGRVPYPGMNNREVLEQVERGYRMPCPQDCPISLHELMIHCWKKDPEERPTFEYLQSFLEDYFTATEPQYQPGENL
# Sequence of Tyrosine-protein kinase Fgr (Homo sapiens) (P09769 2-529 limits assumed): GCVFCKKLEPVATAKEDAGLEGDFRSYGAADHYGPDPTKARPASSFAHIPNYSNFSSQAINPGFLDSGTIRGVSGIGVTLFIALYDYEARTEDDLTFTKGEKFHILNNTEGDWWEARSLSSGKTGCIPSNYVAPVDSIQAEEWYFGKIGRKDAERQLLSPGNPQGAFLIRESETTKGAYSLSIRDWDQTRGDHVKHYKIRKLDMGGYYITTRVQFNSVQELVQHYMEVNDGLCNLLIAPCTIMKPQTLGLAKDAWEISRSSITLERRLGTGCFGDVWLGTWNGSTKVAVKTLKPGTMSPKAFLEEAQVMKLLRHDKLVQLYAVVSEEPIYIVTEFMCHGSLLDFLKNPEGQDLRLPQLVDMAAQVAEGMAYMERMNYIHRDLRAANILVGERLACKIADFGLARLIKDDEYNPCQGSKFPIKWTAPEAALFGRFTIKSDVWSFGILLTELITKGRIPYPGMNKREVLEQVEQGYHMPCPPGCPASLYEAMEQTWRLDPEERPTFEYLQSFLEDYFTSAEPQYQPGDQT
# Sequence of Macrophage colony-stimulating factor 1 receptor (Homo sapiens) (P07333 whole entry): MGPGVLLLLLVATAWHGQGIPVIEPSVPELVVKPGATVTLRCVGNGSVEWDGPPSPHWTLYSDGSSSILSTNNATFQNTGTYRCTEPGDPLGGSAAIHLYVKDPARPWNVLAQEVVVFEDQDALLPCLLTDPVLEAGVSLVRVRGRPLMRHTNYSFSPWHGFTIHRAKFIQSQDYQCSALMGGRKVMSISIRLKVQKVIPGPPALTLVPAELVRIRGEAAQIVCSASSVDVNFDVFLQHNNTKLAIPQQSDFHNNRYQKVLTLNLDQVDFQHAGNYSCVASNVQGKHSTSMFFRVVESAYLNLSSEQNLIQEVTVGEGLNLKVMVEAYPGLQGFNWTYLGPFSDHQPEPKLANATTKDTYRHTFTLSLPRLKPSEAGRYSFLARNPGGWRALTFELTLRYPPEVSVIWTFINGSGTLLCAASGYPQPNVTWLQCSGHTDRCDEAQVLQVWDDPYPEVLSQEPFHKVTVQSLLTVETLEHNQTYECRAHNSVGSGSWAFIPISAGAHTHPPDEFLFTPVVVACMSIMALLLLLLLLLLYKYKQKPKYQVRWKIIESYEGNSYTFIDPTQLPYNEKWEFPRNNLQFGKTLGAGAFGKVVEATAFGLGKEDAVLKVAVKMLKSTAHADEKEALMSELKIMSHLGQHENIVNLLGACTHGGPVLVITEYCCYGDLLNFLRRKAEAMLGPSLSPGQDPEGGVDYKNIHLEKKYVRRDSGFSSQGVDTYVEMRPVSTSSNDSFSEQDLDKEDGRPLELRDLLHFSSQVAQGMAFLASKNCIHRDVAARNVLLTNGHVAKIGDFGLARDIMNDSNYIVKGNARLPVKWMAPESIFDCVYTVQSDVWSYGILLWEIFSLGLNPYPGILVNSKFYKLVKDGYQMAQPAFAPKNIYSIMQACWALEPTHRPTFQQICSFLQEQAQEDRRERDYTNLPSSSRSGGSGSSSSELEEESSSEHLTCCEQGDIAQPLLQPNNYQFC
# Sequence of Vascular endothelial growth factor receptor 3 (Homo sapiens) (P35916 whole entry): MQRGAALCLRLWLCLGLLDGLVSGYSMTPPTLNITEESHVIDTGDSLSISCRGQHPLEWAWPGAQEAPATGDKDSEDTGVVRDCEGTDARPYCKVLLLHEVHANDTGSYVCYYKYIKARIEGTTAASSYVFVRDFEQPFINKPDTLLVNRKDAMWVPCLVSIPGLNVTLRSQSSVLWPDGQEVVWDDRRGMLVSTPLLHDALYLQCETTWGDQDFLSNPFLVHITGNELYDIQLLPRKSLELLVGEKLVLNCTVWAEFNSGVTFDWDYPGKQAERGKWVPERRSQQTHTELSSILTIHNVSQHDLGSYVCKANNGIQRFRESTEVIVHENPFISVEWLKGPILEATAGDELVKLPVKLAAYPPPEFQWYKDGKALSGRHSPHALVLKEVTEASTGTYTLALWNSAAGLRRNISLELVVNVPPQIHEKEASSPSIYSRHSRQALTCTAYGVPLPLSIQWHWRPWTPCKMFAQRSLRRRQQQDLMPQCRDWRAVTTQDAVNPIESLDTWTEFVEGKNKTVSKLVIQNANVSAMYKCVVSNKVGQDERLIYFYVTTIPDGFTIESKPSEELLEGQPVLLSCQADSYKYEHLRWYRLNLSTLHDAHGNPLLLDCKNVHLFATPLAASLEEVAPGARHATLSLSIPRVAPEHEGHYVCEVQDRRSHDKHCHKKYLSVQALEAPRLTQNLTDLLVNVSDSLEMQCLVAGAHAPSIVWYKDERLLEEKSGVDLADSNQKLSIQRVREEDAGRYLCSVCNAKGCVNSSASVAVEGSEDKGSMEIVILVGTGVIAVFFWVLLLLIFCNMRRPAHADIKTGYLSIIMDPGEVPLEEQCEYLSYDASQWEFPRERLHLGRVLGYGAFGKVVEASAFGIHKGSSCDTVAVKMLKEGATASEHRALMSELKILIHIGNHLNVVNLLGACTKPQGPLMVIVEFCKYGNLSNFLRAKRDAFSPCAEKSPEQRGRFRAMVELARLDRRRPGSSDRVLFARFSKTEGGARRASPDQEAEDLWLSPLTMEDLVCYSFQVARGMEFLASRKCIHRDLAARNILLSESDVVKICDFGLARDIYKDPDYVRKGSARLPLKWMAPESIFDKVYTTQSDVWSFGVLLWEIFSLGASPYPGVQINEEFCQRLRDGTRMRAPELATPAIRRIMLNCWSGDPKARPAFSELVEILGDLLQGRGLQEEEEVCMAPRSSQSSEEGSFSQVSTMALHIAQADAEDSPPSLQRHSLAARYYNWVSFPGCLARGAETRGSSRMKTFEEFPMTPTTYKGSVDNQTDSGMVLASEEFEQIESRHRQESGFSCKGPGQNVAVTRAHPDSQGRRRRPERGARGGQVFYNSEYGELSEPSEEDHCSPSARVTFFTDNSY
SMILES,residual activity [1],residual activity [2],residual activity [3],residual activity [4],residual activity [5],residual activity [6],residual activity [7],residual activity [8],residual activity [9],residual activity [10],residual activity [11],residual activity [12],residual activity [13],residual activity [14],residual activity [15],residual activity [16],residual activity [17],residual activity [18],residual activity [19],residual activity [20]
CO[C@@H]1[C@H](N(C)C(=O)c2ccccc2)C[C@H]2O[C@]1(C)n1c3ccccc3c3c4c(c5c6ccccc6n2c5c31)C(=O)NC4,14%,15%,9%,7%,4%,4%,1%,1%,3%,0%,1%,6%,10%,4%,0%,74%,70%,8%,–,–
Nc1ccc2ncnc(NCCc3ccc(Oc4ccccc4)cc3)c2c1,84%,91%,87%,84%,–,54%,26%,15%,6%,72%,–,75%,66%,72%,68%,97%,95%,110%,33%,9%
CN(C)CCCn1cc(C2=C(c3c[nH]c4ccccc34)C(=O)NC2=O)c2ccccc21,81%,125%,14%,–,55%,–,–,–,–,50%,30%,102%,70%,75%,22%,9%,32%,58%,–,–
Cn1nc2c3c(cccc31)C(=O)c1ccccc1-2,76%,98%,94%,98%,89%,75%,52%,57%,16%,72%,51%,65%,3%,60%,19%,98%,–,92%,50%,20%
COc1ccc(OC)c2c(=S)c3ccccc3[nH]c12,92%,89%,103%,94%,99%,90%,77%,89%,60%,84%,62%,83%,90%,90%,80%,97%,80%,84%,83%,73%
Cc1cccc(-c2[nH]c(C(C)(C)C)nc2-c2ccc3c(c2)OCO3)n1,–,–,87%,–,88%,86%,84%,99%,90%,–,–,105%,93%,96%,83%,103%,87%,97%,–,87%
C[C@@H](N)[C@H]1CC[C@H](C(=O)Nc2ccncc2)CC1,–,108%,108%,103%,90%,118%,108%,100%,104%,98%,110%,111%,112%,–,88%,90%,106%,97%,97%,95%
Cc1cncc2cccc(S(=O)(=O)N3CCCN(C(=O)CN)C[C@H]3C)c12,–,–,–,99%,53%,82%,63%,78%,51%,73%,78%,93%,78%,82%,46%,68%,51%,79%,100%,86%
